Only a selection was taken, and hits are over-represented in it overall.
BJeLR viab HTS = BJeLR cell viability loss, primary screen, luminescence, CellTiterGlo ATP; viability loss activity score, % (no concentration beside the values); AID 2275, 2010; BJeLR fibroblasts viability, 48 h; HRASV12, hTERT and SV40 LT/ST transformed; 30,000 compounds, 0.64% hits; in the data active = viability loss activity score above about 50%;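 note: higher score means fewer live cells and less ATP luminescence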
YB-1 expr inh = inhibitors of YB-1 gene expression, primary screen, cell-based, fluorescence | delta delta Cp (YB-1 minus CDIP) (no concentration beside the values) | U2OS, qRT-PCR YB-1 vs CDIP delta delta Cp, 16 h; stronger effect = higher value; zero = DMSO, each unit about twofold | 30,000 compounds, 0.37% hits;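 active = delta delta Cp rounded down to an integer at or above 3, about 3 SD of DMSO wells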;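 note: higher means less YB-1 transcript or more CDIP transcript relative to DMSO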
Hedgehog inh = Hedgehog pathway signaling inhibitors, primary screen, luminescence, Shh-LIGHT2 cells, Gli-luciferase. Shh-LIGHT2 Gli-luciferase reporter, 30 h. inhibition, % (test concentration not listed). 22,000 compounds, 2.1% hits;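 active = mean inhibition across valid replicates above about 65%, limit read from the data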;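 note: pathway switched on by Shh-conditioned medium diluted 1 in 25 in low serum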
MITF inh = inhibitors of MITF, primary screen, MITF inhibitor project, cell-based, luminescence; inhibition, % (test concentration not listed); TRPM1 promoter luciferase, 24 h; AID 2240, 2010; 37,000 compounds, 0.28% hits; in the data active = inhibition above about 85%;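 note: human melanocyte line stably carrying TRPM1 promoter luciferase reporter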
Numbers without * were called inactive.

`Fc1ccc(C=Nc2ccc3ccccc3c2)cc1` gave BJeLR viab HTS -4.0, YB-1 expr inh 0.21, Hedgehog inh -31.7 and MITF inh 6.6.
Screening CC(C)NC(=O)Nc1ccc2c(c1)CC(=O)N([C@H](C)CO)C[C@H](C)[C@H](CN(C)C(=O)Nc1ccc(F)cc1)O2 returned YB-1 expr inh -0.235, Hedgehog inh 77.2* and MITF inh -12.1.
`CN1CCc2cc3c(cc2C2OC(O)c4c(ccc5c4OCO5)C21)OCO3` (stereo unspecified) gave BJeLR viab HTS -2.2, YB-1 expr inh 0.446, Hedgehog inh -12.5 and MITF inh 6.3.
C[C@@H]1CN([C@@H](C)CO)C(=O)Cc2cc(NC(=O)Nc3ccc4c(c3)OCO4)ccc2O[C@@H]1CN(C)C was read as YB-1 expr inh 0.263, Hedgehog inh 20.5 and MITF inh -3.6.
For COc1ccc(OC)c(NC(=O)COc2ccc3c4c(c(=O)oc3c2)CCC4)c1 the results were MITF inh -8.1.
C[C@@H]1CN([C@@H](C)CO)C(=O)Cc2cc(NC(=O)CCCCCC(=O)Nc3ccccc3N)ccc2O[C@@H]1CN(C)S(=O)(=O)c1cn(C)cn1 was read as YB-1 expr inh 0.0825 and MITF inh -11.5.
Screening C=C1C(=O)O[C@@H]2[C@H]1[C@H](O)C[C@]1(C)[C@@H](O)CC=C(C)[C@@H]21 returned BJeLR viab HTS -5.5, YB-1 expr inh -0.000549, Hedgehog inh -10.7 and MITF inh 7.6.
C[C@@H]1CN([C@H](C)CO)C(=O)Cc2cc(NC(=O)Nc3ccc4c(c3)OCO4)ccc2O[C@H]1CN(C)C was read as YB-1 expr inh 10.9*, Hedgehog inh -9.6 and MITF inh 3.3.
Screening CCc1ccc(OCC(=O)Nc2ccccc2C(=O)OC)c(Br)c1 returned MITF inh -19.1.
CC(C)(C)c1ccc(-c2cc3ccccn3c2)cc1 was read as BJeLR viab HTS 0.6, YB-1 expr inh 10.2*, Hedgehog inh -3.2 and MITF inh -5.1.
COc1ccccc1-c1coc2cc(OCc3ccc(C)cc3)ccc2c1=O was read as BJeLR viab HTS -3.0.
Screening O=c1c(Cc2ccccc2OCc2ccccc2)coc2ccccc12 returned BJeLR viab HTS -7.1, YB-1 expr inh -0.269, Hedgehog inh 93.0* and MITF inh 16.8.
For Cc1ccc(Nc2nnc(-c3ccc(C)c(S(=O)(=O)NCC4CCCO4)c3)c3ccccc23)cc1 (stereo unspecified) the results were BJeLR viab HTS 4.8, YB-1 expr inh -0.315, Hedgehog inh 91.0* and MITF inh -1.6.
`O=C(O)c1cccc(COc2ccc(CO)cc2Cl)c1` gave MITF inh 88.6*.
Screening Cn1c(SCC(=O)Nc2ccc(S(N)(=O)=O)cc2)nnc1-c1ccccc1Cl returned MITF inh -4.2.
For C[C@@H]1CN([C@H](C)CO)C(=O)c2cccc(NC(=O)Nc3ccc(C(F)(F)F)cc3)c2O[C@@H]1CN(C)S(=O)(=O)c1ccc(F)cc1 the results were BJeLR viab HTS -5.2, YB-1 expr inh -0.192, Hedgehog inh -12.6 and MITF inh 18.5.
`Cc1ccnc(SCC(=O)Nc2ccc(Cl)cc2Cl)n1` gave MITF inh -30.7.
Screening C[C@@H]1CN([C@H](C)CO)C(=O)Cc2cc(NC(=O)c3ccncc3)ccc2O[C@@H]1CN(C)Cc1ccc(Oc2ccccc2)cc1 returned YB-1 expr inh 0.844, Hedgehog inh 72.9* and MITF inh 3.6.
Cc1noc(C)c1NC(=O)N(C)C[C@@H]1Oc2ccc(NS(=O)(=O)c3cccs3)cc2CC(=O)N([C@@H](C)CO)C[C@@H]1C was read as YB-1 expr inh 14.5*, Hedgehog inh -9.3 and MITF inh -12.7.
Screening CNC[C@@H]1Oc2ccc(NC(=O)CCN3CCOCC3)cc2CC(=O)N([C@H](C)CO)C[C@H]1C returned YB-1 expr inh 9.51*, Hedgehog inh 5.2 and MITF inh -0.3.
For O[C@@H]1[C@@H](O)C=C2CCN3Cc4cc5c(cc4[C@H]1C23)OCO5 (stereo partly specified) the results were BJeLR viab HTS 24.1, YB-1 expr inh -0.626, Hedgehog inh 95.8* and MITF inh 62.8.
CCCN1C/C(=C/c2ccc(OC)cc2)C(=O)/C(=C/c2ccc(OC)cc2)C1 was read as BJeLR viab HTS 70.1*.
For COc1ccc(NC(=O)Nc2cccc3c2O[C@H](CN(C)S(=O)(=O)c2ccc(Cl)cc2)[C@H](C)CN([C@@H](C)CO)C3=O)cc1 the results were BJeLR viab HTS 0.3, YB-1 expr inh -0.494, Hedgehog inh 33.4 and MITF inh -5.8.
N#CNC(=Nc1ccccc1C(F)(F)F)N1CCCC1 was read as BJeLR viab HTS 5.7.
For Cc1noc(C)c1NC(=O)N(C)C[C@@H]1Oc2ccc(NC(=O)CCN3CCOCC3)cc2CC(=O)N([C@H](C)CO)C[C@H]1C the results were YB-1 expr inh 0.145, Hedgehog inh -8.4 and MITF inh 1.4.
Screening CC(C)(C)C1CCC2(CC1)C(C#N)C2(C#N)C(=O)c1ccccc1 (stereo unspecified) returned BJeLR viab HTS 6.7, YB-1 expr inh 0.0583, Hedgehog inh inconclusive and MITF inh 85.3*.
Screening C[C@@H]1CN([C@@H](C)CO)C(=O)Cc2cc(NC(=O)C3CCCCC3)ccc2O[C@@H]1CN(C)Cc1ccc(Oc2ccccc2)cc1 returned YB-1 expr inh 0.113, Hedgehog inh inconclusive and MITF inh 9.8.
C[C@@H]1CN([C@@H](C)CO)C(=O)Cc2cc(NC(=O)Nc3ccc(C(F)(F)F)cc3)ccc2O[C@@H]1CN(C)C(=O)Nc1ccc2c(c1)OCO2 was read as YB-1 expr inh 0.0516, Hedgehog inh 82.6* and MITF inh 54.7.
`Cc1noc(C)c1NC(=O)N(C)C[C@H]1Oc2ccc(NC(=O)CCN3CCOCC3)cc2CC(=O)N([C@@H](C)CO)C[C@H]1C` gave YB-1 expr inh -0.548, Hedgehog inh 66.5* and MITF inh 0.2.
For COc1ccc([C@H]2COc3c(ccc(O)c3OC)C2)c(OC)c1O the results were BJeLR viab HTS -2.7, YB-1 expr inh -0.277, Hedgehog inh -17.7 and MITF inh -7.8.

Source: PubChem
